mHTT CaM bind: inhibitors of human mutant huntingtin-calmodulin interaction. AlphaScreen His-mHTT/GST-CaM binding, luminescence. 3.6% of 190,000 active. P42858. inhibition, % at 15 µM
Pf apPOL block: Pf-apPOL DNA polymerase inhibition | inhibition, % at 10 µM | Recombinant Pf-apPOL, molecular beacon fluorescence, 1.5 h | AID 1794808 | 0.25% of 210,000 active
Large screens that a line does not name were inactive; ! = a repeat was not active. Rows were chosen to be rich in hits. Some 3.5% of all compounds tested hit in one or more screens of this group. No stated cut-off is given here; in the data, active means inhibition above about 50%; inactive means the rest.

COCCCNC(=O)c1ccc2c(c1)ncn2-c1ccc(C)c(Cl)c1	none
COc1ccc(-n2nc(C(=O)NCC(=O)N(C)Cc3ccccc3)c3ccccc3c2=O)cc1	mHTT CaM bind 66.0
Fc1ccc2c(c1)Sc1ccccc1N2	mHTT CaM bind 73.6
CCOc1ccc(-c2csc(Nc3ccc(F)cc3)n2)cc1[N+](=O)[O-]	mHTT CaM bind 90.6
CC(C)c1c(C(=O)N2CCN(C)CC2)c(C2CC2)nn1-c1ccccc1	none
COc1cc(C(c2c[nH]c3ccccc23)c2c[nH]c3ccccc23)ccc1O	mHTT CaM bind 100
O=[N+]([O-])c1ncn(CNc2cc(Br)cc3cccnc23)n1	mHTT CaM bind 65.0
O=S(=O)(N=C1SCCS1)c1ccccc1	none
O=C1OC(c2ccccc2Br)=N/C1=C\c1ccccc1	none
Cc1ccc(C2CC(C(F)(F)F)n3nc(C(=O)Nc4cccc(CCC#N)c4)cc3N2)cc1 (centres undefined)	none
O=C(CN1CCOCC1)N1CCN(c2nc(CN3CCCCC3)cs2)CC1	none
CCCn1ncc(N2CCC(C(=O)NC(C)c3cccc(OC)c3)CC2)cc1=O (centres undefined)	none
CC(C)c1ccc(C2C3=C(CC(C)(C)CC3=O)NC3=C2C(=O)c2ccccc23)cc1 (centres undefined)	mHTT CaM bind 65.0
CCN1c2cc(C)ccc2-n2cccc2C12CCN(C(=O)c1ccc(OC)cc1)CC2	mHTT CaM bind 94.2
CCCC1=NN(c2ccccc2)C(=O)/C1=C\c1cc(Cl)c(O)c(OC)c1	mHTT CaM bind 66
Cc1cccc(CNC(=O)c2nn(C)c3c2CN(C(=O)c2ccccc2C)CC3)c1	none
Cc1ccc(N2CCN(C(=O)c3cccc4[nH]cc(CN5CCCC5)c34)CC2)cc1	mHTT CaM bind 78.2
CNC(=O)C1CN(C(=O)Nc2ccc(C)cc2Cl)CC12CCCC2 (centres undefined)	none
Cc1cccc(NC(=O)CSc2nc3c(c(=O)n2C)SC(C)C3)c1 (centres undefined)	none
CN1Cc2cc(S(=O)(=O)NC3CC3)ccc2N(C)C1=O	none (no result: Pf apPOL block)
O=c1cc2oc3cc(O)c(-c4ccc(O)cc4O)cc3nc-2cc1-c1ccc(O)cc1O	mHTT CaM bind 100.3 (no result: Pf apPOL block)
O=C(Nc1ccc(F)cc1Cl)c1cc2n(n1)CCCN(Cc1ccc(F)cc1)C2=O	none
Cc1onc(-c2ccccc2)c1C1=N/C(=C\C=C\c2ccccc2)C(=O)O1	mHTT CaM bind 68.0
CNC(=O)C1CCCN(c2nnc3ccc(Cl)cn23)C1 (centres undefined)	none
COc1cc(NC(=O)c2ccc(Br)o2)c(OC)cc1Cl	none
CC(=O)N1CCc2c(c(-c3nc(-c4ccc(F)cc4)no3)nn2C)C1	none
CCc1ccc(C2C(C#N)=C(N)N(c3ccc(F)cc3)C3=C2C(=O)CCC3)s1 (centres undefined)	none
O=C(c1ccccc1OCC1CCN(C(=O)C2(c3ccccc3)CC2)CC1)N1CCCC1	none
CC1CCC(C(C)C)C(=NNC(=O)CC#N)C1 (centres undefined)	none (no result: mHTT CaM bind)
CNC(=O)C1CN(C(=O)c2cc(OC)c(OC)c(OC)c2)CC12CCCC2 (centres undefined)	none
CN(C)CCCNC(=O)C1CCN(c2nc3ccc(-c4cccc(F)c4)nc3s2)CC1	none
CCCCNC(=O)C1CC(=O)N(CCc2ccccc2)C1 (centres undefined)	none
CC(=O)Nc1cccc(N2CC(C(=O)NCc3cccs3)CC2=O)c1 (centres undefined)	none
CC(=O)Nc1ccc(NC(=O)CCc2c[nH]c3ccccc23)cc1	none
CCCNc1cc(N2CCCC(CCC(=O)Nc3ccc4c(c3)OCO4)C2)ncn1 (centres undefined)	mHTT CaM bind 51.3
Cc1cc(=O)oc(C)c1C(=O)NCCCN(CC(C)C)CC(C)C	none
CC(=O)N1CCc2sc(S(=O)(=O)NCc3ccc(Cl)cc3)cc2C1	none
CC1CCN(C(=O)c2cc3cn(C4CC4)cc3s2)CC1	none
CCN1c2cc(C)ccc2-n2cccc2C12CCN(C(=O)c1ccc3c(c1)OCO3)CC2	mHTT CaM bind 66
O=C(CN1CCC2(CC1)N=C(c1cccc(Cl)c1)C(=O)N2)Nc1ccccc1Cl	none
COc1ccc(CNc2ccc(C)c(C)c2)cc1Br	mHTT CaM bind 81.2
COc1cc(/C=C2\C(=O)NN(c3ccc(C)c(Cl)c3)C2=O)cc(OC)c1OC	none
O=C(c1ccccc1)N1CCCc2cc(NS(=O)(=O)c3ccccc3Cl)ccc21	none
Cc1ccc(-n2cnc3cc(C(=O)NCc4ccco4)ccc32)c(C)c1	none
Cc1ccc(OCC(O)Cn2cnc3ccccc32)cc1 (centres undefined)	none
CC(NC(=O)c1ccc2ncnc(N3CCCC3)c2c1)c1ccc(F)cc1 (centres undefined)	none
CC1CCN(S(=O)(=O)N2CCCC(C(=O)NC(C)C)C2)CC1 (centres undefined)	Pf apPOL block 95
N#CC1=C(N)Oc2n[nH]c(-c3ccc(Br)cc3)c2C1c1cn[nH]c1-c1ccc(F)cc1 (centres undefined)	mHTT CaM bind 59
CCn1ccc2c(cc(C(=O)Nc3ccccc3Cl)n2C)c1=O	none
Cc1ccc(C)c(N2CCN(C(=O)c3ccc(SCc4cccnc4)c([N+](=O)[O-])c3)CC2)c1	mHTT CaM bind 65
COc1cc(C2C(C#N)=C(N)Oc3n[nH]c(-c4ccc(Br)cc4)c32)cc(OC)c1O (centres undefined)	mHTT CaM bind 87
Cc1cc([N+](=O)[O-])ccc1NC(=O)C1=Cc2ccccc2OC1	none
CC(C)(C)C(=O)N1CCN(c2cc(Oc3ccccc3)ncn2)CC1	none
CCNc1cc(N2CCCC(CCC(=O)Nc3ccc4c(c3)OCCO4)C2)ncn1 (centres undefined)	none
CCCCNC(=O)ON=C(C)c1ccc2cc(OC)ccc2c1	none (no result: mHTT CaM bind)
N=C1S/C(=C\c2ccc(-c3ccc(Cl)cc3C(=O)O)o2)C(=O)N1c1nccs1	mHTT CaM bind 75
O=C(c1ccco1)N1CCC2(C1)Nc1cccnc1NC2=NCc1ccccc1 (centres undefined)	none
COc1ccc(Cl)cc1N1C(=O)CSC1c1c(F)cccc1Cl (centres undefined)	none
N=C1S/C(=C\c2cc3c(cc2Cl)OCO3)C(=O)N1c1nccs1	none
Cc1cc(Cl)cc2c3c([nH]c12)CCC(NC(=O)C1CCCC1)C3 (centres undefined)	none
CC(C)(C)N=C1Nc2ncccc2NC12CCN(C(=O)NCc1ccco1)C2 (centres undefined)	none
Cc1ccccc1NC(=O)CSc1nccn1-c1cccc(C(=O)Nc2ccccc2)c1	mHTT CaM bind 60
O=C(c1cnn2c3c(cnc12)CCCCCC3)N1CCCC1	none
CC(C)(C)c1cc(C(c2ccccc2O)N2CCOCC2)cc(C(C)(C)C)c1O (centres undefined)	mHTT CaM bind 52
Cn1c2ccc(Br)cc2c2nnc(SCCN3CCOCC3)nc21	mHTT CaM bind 80
COc1ccc(C2Oc3c(ccc4cc(OC)c(OC)cc34)-c3cc(OC)c(OC)cc32)cc1 (centres undefined)	none (no result: Pf apPOL block)
Cc1ccccc1NS(=O)(=O)c1cccs1	none
COc1ccc(C2=NN(CN3C(=O)C(=O)c4ccccc43)C(c3ccccc3)C2)cc1 (centres undefined)	none
COCCCNC(=O)C1CCCN(c2nnc3ccc(C(F)(F)F)cn23)C1 (centres undefined)	none
FC(F)(F)c1ccc2c(c1)Nc1ccccc1S2	none (no result: mHTT CaM bind)
CN(C)C1CN(C(=O)C2CC2)CCC1(O)c1ccccc1 (centres undefined)	none
COc1ccc(C2N=C(N)N=C(N)N2c2ccccc2OC)cc1 (centres undefined)	none
O=S(=O)(Nc1ccc(NS(=O)(=O)c2ccc(F)cc2)cc1)c1ccc(F)cc1	none
O=S(=O)(O/N=C1\CCCc2sc(Cl)cc21)c1ccccc1	none (no result: Pf apPOL block)
CCOc1ccccc1NC(=O)N1CC(CC)Oc2ccccc21 (centres undefined)	none
O=C(NCc1ccccc1Cl)C1CCN(c2nc3ccccc3[nH]2)CC1	none

High-throughput results deposited in PubChem BioAssay by University of Kansas High Throughput Screening Laboratory.
